Measurements reported in the supplement of paper PMC10849652.
The full data set covers some 7,900 targets. This sample favours those with a hit. About 0.6% of all pairs of compound and target were hits. Unmarked numbers belong to inactive results.

What was measured:
Assay in all cases: log2 fold change, soluble protein after heating vs DMSO (PISA); higher = thermal stabilisation; K562 cells, 10 uM, 30 min; active = over 0.2 and 3.5 SD of the protein, either way, in both replicates (recomputed)
IRAK-1-4 Inhibitor I = compound: C1COCCN1CCN2C3=CC=CC=C3N=C2NC(=O)C4=CC(=CC=C4)[N+](=O)[O-] [IRAK-1-4 Inhibitor I]
In short: (§1)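 Soluble protein was defined as the supernatant after 21,000xg for 90 min. It came from K562 cells at 2×10^6 cells/mL given 10 μM compound for 30 min, heated in aliquots for 3 min across 48°C-58°C, pooled, and extracted in PBS with 0.5% NP-40 at 4°C, and was quantified by TMTpro 16plex LC-MS/MS with equalised channel sums. Thermal stability against control samples, from duplicates, is reported as log2 fold change.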

ibrutinib = compound: C=CC(=O)N1CCC[C@@H](n2nc(-c3ccc(Oc4ccccc4)cc3)c3c(N)ncnc32)C1 [ibrutinib]
In short: as §1

[1] = compound: CC(=O)c1cnc2ccc(-c3cc(Cl)c(O)c(Cl)c3)nc2c1N[C@H]1CC[C@H](CN(C)C)CC1
In short: as §1

ralimetinib = compound: CC(C)(C)Cn1c(N)nc2ccc(-c3[nH]c(C(C)(C)C)nc3-c3ccc(F)cc3)nc21 [ralimetinib]
In short: as §1

[2] = compound: CC(C)(O)CC(=O)NCCn1ccc2ncnc(Nc3ccc(Oc4cccc(C(F)(F)F)c4)c(Cl)c3)c21
In short: as §1

[3] = compound: CC(C)C1=C2N=C(C=C(N2N=C1)NCC3=CC=CC=C3)NCCCCCCN
In short: as §1

[4] = compound: CC(C)C[C@@H](C=O)NC(=O)[C@H](CC(C)C)NC(=O)[C@H](CC(C)C)NC(=O)OCc1ccccc1
In short: as §1

pinometostat = compound: CC(C)N(C[C@H]1O[C@@H](n2cnc3c(N)ncnc32)[C@H](O)[C@@H]1O)[C@H]1C[C@@H](CCc2nc3cc(C(C)(C)C)ccc3[nH]2)C1 [pinometostat]
In short: as §1

[5] = compound: CC1=C(C(CC(=O)N1)C2=CC=C(C=C2)C(F)(F)F)C(=O)NC3=C(C=C4C(=C3)C=NN4)F
In short: as §1

[6] = compound: CC1=C(C2=C(C=C1)C(=O)C3=CC=CC=C3N2CCCN)C
In short: as §1

[7] = compound: CC1=C(C=C(C=C1)NC(=O)C2=CC(=CC=C2)C(C)(C)C#N)NC3=CC4=C(C=C3)N=CN(C4=O)C
In short: as §1

[8] = compound: CC1=C(C=C(C=C1)NC(=O)C2=CC(=CC=C2)N(C)C)NC(=O)C3=CC=C(C=C3)O
In short: as §1

[9] = compound: CC1=CC=C(C=C1)SC2=C3C=C(SC3=CN=C2)C(=O)N
In short: as §1

[10] = compound: CC1=NC(=CC=C1)C2=C(N=C(N2)C(C)(C)C)C3=CC4=NC=CN=C4C=C3
In short: as §1

Nexturastat A = compound: CCCCN(Cc1ccc(C(=O)NO)cc1)C(=O)Nc1ccccc1 [Nexturastat A]
In short: as §1

vemurafenib = compound: CCCS(=O)(=O)Nc1ccc(F)c(C(=O)c2c[nH]c3ncc(-c4ccc(Cl)cc4)cc23)c1F [vemurafenib]
In short: as §1

[11] = compound: CCCS(=O)(=O)Nc1ccc(F)c(C(=O)c2c[nH]c3ncc(Cl)cc23)c1F
In short: as §1

[12] = compound: CCCc1cc(C)[nH]c(=O)c1CNC(=O)c1cc(-c2ccnc(N3CCN(C)CC3)c2)cc2c1cnn2C(C)C
In short: as §1

givinostat = compound: CCN(CC)Cc1ccc2cc(COC(=O)Nc3ccc(C(=O)NO)cc3)ccc2c1 [givinostat]
In short: as §1

barasertib = compound: CCN(CCCOc1ccc2c(Nc3cc(CC(=O)Nc4cccc(F)c4)[nH]n3)ncnc2c1)CCOP(=O)(O)O [barasertib]
In short: as §1

Chain of UniProt Q9NZC3 (Q9NZC3 whole entry, looked up): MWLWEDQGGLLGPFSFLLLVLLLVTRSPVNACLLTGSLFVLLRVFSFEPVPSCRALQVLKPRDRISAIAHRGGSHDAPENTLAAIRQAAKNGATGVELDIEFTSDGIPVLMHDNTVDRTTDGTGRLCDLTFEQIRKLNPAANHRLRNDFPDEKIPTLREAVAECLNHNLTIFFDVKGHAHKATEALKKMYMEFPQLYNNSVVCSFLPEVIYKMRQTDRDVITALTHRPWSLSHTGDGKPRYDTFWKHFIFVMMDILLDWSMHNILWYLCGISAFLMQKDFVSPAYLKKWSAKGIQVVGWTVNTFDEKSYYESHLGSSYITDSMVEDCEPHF
Chain of UniProt Q04446 (Q04446 whole entry, looked up): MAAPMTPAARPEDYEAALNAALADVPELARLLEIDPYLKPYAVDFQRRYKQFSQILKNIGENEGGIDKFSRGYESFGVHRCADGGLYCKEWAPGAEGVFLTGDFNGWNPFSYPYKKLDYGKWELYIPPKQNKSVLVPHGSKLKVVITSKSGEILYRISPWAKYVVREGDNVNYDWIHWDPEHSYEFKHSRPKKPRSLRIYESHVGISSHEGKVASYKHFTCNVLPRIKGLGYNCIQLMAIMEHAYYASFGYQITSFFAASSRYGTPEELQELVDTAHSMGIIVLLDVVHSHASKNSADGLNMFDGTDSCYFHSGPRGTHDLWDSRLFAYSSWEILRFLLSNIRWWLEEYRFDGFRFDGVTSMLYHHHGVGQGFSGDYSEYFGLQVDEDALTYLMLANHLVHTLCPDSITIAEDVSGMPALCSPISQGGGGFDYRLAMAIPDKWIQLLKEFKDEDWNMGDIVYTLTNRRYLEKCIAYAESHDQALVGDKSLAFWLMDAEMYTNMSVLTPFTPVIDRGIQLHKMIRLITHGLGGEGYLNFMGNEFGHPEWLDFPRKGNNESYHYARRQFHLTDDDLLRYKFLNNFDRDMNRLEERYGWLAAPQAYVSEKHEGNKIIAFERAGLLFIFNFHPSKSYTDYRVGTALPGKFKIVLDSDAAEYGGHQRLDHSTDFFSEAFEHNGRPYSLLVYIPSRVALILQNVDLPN
Chain of UniProt P22830 (P22830 whole entry, looked up): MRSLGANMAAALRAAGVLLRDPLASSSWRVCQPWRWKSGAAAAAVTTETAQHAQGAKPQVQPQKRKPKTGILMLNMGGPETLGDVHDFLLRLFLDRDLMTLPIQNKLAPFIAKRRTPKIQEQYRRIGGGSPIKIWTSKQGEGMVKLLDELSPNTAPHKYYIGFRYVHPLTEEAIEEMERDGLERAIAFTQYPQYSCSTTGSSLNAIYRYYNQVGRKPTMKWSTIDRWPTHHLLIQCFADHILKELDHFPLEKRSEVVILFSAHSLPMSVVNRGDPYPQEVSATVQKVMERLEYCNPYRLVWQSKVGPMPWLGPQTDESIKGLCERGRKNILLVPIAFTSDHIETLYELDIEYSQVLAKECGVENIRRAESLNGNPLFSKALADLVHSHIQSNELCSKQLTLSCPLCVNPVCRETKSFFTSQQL
Chain of UniProt P30711 (P30711 whole entry, looked up): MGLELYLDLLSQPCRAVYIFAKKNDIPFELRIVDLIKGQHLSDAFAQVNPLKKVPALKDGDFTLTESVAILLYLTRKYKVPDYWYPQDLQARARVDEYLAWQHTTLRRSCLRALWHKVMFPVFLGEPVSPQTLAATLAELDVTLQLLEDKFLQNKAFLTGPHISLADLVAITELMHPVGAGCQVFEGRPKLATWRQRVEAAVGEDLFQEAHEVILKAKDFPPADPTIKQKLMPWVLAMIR
Chain of UniProt P49840 (P49840 whole entry, looked up): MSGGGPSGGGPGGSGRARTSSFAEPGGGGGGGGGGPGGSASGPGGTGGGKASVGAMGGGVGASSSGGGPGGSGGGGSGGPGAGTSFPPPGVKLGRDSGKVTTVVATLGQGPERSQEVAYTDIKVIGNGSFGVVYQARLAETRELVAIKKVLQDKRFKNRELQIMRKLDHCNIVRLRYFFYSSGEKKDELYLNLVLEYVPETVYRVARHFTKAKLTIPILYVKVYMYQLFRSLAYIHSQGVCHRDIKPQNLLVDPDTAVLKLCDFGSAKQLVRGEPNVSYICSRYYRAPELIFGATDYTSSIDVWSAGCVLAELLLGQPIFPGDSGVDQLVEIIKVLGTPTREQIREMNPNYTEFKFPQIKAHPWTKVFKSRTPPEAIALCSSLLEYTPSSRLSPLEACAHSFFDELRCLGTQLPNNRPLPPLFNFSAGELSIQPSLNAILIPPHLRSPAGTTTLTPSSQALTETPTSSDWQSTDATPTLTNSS
Chain of UniProt O43427 (O43427 whole entry, looked up): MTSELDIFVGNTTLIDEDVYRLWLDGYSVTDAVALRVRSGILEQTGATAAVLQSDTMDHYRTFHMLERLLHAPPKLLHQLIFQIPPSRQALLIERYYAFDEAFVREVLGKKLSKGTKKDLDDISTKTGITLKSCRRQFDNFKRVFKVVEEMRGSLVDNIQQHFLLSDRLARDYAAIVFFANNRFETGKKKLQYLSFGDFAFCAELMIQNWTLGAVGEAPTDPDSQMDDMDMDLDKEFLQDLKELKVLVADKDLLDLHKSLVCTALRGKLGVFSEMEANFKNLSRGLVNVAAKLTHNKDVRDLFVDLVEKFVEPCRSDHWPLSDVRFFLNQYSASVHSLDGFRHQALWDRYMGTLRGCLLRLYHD
Chain of UniProt P55084 (P55084 whole entry, looked up): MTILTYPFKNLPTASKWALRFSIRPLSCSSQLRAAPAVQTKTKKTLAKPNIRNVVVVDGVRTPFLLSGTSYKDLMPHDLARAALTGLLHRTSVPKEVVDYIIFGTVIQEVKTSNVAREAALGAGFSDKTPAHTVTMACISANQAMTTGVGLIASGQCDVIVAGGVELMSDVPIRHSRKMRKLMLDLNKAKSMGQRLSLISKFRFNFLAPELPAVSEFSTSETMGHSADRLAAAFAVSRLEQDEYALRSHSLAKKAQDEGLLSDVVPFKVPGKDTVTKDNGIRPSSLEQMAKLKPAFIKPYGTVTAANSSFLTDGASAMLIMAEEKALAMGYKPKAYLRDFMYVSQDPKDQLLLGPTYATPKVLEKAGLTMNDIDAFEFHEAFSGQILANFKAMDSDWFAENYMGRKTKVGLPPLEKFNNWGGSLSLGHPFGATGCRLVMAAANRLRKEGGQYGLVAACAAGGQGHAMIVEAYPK
Chain of UniProt P37268 (P37268 whole entry, looked up): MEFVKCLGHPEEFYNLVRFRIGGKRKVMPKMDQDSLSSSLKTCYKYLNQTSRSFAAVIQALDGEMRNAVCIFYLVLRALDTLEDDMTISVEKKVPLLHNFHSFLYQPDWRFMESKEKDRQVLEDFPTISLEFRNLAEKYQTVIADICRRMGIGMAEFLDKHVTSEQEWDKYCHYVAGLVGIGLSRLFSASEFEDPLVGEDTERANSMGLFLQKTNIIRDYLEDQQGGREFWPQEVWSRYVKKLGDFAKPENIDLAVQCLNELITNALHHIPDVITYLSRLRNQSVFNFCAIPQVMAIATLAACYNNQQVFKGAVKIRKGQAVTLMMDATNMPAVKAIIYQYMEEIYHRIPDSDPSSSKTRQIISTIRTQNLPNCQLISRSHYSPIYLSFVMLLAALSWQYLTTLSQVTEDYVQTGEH
Chain of UniProt O14893 (O14893 whole entry, looked up): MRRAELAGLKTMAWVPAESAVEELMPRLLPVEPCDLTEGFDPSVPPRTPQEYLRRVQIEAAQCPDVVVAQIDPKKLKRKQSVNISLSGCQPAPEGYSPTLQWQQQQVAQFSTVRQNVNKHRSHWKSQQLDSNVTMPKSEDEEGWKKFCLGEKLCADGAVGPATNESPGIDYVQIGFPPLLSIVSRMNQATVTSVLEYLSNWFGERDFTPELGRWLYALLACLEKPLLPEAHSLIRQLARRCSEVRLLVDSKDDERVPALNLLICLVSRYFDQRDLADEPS
Chain of UniProt Q8WUI4 (Q8WUI4 whole entry, looked up): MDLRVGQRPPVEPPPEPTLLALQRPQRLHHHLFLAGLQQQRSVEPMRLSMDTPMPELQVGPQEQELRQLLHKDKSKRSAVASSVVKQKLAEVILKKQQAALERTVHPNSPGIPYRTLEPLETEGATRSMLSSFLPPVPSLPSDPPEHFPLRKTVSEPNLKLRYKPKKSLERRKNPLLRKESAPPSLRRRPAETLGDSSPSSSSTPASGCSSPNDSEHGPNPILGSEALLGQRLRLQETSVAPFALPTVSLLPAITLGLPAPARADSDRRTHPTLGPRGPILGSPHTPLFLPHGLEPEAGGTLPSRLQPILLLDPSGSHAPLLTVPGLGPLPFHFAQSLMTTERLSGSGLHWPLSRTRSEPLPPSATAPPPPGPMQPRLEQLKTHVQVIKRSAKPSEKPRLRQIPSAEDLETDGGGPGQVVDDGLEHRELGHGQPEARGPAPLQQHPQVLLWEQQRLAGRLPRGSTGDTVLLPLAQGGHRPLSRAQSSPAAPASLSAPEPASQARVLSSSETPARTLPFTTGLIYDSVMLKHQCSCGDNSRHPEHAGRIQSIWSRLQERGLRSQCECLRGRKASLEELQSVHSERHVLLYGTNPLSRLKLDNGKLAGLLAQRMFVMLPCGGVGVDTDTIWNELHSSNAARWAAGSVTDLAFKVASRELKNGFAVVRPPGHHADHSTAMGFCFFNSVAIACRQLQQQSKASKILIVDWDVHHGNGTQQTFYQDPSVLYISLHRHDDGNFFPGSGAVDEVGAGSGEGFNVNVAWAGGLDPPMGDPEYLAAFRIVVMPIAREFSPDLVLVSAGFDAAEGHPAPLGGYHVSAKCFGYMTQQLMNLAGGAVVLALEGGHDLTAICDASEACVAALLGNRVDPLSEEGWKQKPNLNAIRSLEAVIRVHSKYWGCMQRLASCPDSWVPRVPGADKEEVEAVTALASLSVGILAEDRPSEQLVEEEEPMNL

| Target | log2 fold change (IRAK-1-4 Inhibitor I) | log2 fold change (ibrutinib) | log2 fold change [1] | log2 fold change (ralimetinib) | log2 fold change [2] | log2 fold change [3] | log2 fold change [4] | log2 fold change (pinometostat) | log2 fold change [5] | log2 fold change [6] | log2 fold change [7] | log2 fold change [8] | log2 fold change [9] | log2 fold change [10] | log2 fold change (Nexturastat A) | log2 fold change (vemurafenib) | log2 fold change [11] | log2 fold change [12] | log2 fold change (givinostat) | log2 fold change (barasertib) |
| --- | --- | --- | --- | --- | --- | --- | --- | --- | --- | --- | --- | --- | --- | --- | --- | --- | --- | --- | --- | --- |
| GDE1 (UniProt Q9NZC3) | -0.052 | 0.031 | -0.009 | 0.02 | -0.033 | 0.067 | 0.049 | 0.054 | 0.106 | 0.266 | 0.022 | -0.004 | 0.012 | -0.059 | 0.02 | -0.033 | -0.009 | 0.064 | -0.052 | -0.049 |
| GNL1 (UniProt P36915) | 0.07 | 0.037 | 0.046 | 0.011 | -0.063 | -0.03 | -0.014 | -0.006 | -0.037 | -0.086 | 0.019 | -0.014 | 0.032 | 0.036 | -0.031 | -0.01 | 0.081 | 0.002 | -0.033 | 0.017 |
| HADHB (UniProt P55084) | -0.025 | 0.074 | -0.326 | 0.068 | -0.155 | 0.37 | -0.106 | -0.05 | -0.147 | 0.104 | 0.19 | -0.248 | -0.002 | -0.012 | -0.085 | -0.047 | -0.042 | 0.113 | 0.064 | 0 |
| H2AFX (UniProt P16104) | -0.049 | 0.077 | 0.044 | 0.193 | 0.036 | -0.008 | 0.308 | 0.368 | -0.019 | 1.02 (active) | -0.088 | -0.006 | -0.231 | -0.073 | 0.754 | -0.232 | 0.329 | 0.1 | 0.328 | -0.11 |
| HS1BP3 (UniProt Q53T59) | 0.004 | -0.029 | -0.117 | 0.038 | -0.059 | -0.038 | 0.086 | -0.002 | 0.004 | – | 0.023 | -0.045 | -0.109 | -0.046 | 0.052 | 0.132 | 0.021 | – | 0.111 | 0.047 |
| FECH isoform 2 (UniProt P22830) | 0.408 | 0.082 | 0.129 | 0.159 | 0.426 | -0.691 (active) | -0.144 | -0.098 | -0.457 | 0.514 | 0.45 | 0.162 | -0.16 | -0.006 | -0.123 | 0.022 | -0.167 | 0.367 | -0.238 | -0.049 |
| HDAC7 isoform 5 (UniProt Q8WUI4) | 0.094 | -0.007 | -0.561 (active) | -0.123 | -0.031 | 0.108 | 0.036 | 0.035 | 0.029 | 0.065 | -0.01 | 0.028 | -0.043 | -0.002 | 0.108 | 0 | -0.009 | -0.014 | – | 0 |
| HSPA2 (UniProt P54652) | 0.008 | -0.006 | -0.28 | 0.01 | – | -0.441 (active) | 0.041 | 0.05 | 0.023 | – | -0.109 | 0.046 | – | -0.039 | – | – | – | 0.057 | 0.13 | -0.004 |
| GSTT1 (UniProt P30711) | -0.054 | 0.007 | 0.009 | -0.079 | -0.079 | 0.076 | -0.005 | -0.124 | 0.139 | 0.157 | – | -0.004 | 0.011 | 0.101 | -0.062 | 0.064 | -0.063 | 0.081 | 0.009 | -0.018 |
| HECTD1 (UniProt Q9ULT8) | -0.076 | -0.027 | 0.001 | 0.054 | -0.048 | -0.091 | 0.141 | 0.079 | 0.026 | -0.158 | 0.04 | -0.068 | 0.144 | -0.023 | 0.273 (active) | -0.04 | 0.126 | 0.054 | 0.038 | 0.048 |
| FIBP (UniProt O43427) | 0.026 | 0.019 | -0.146 | 0.041 | -0.143 | 0.018 | 0.065 | 0.075 | – | -0.039 | 0.046 | -0.009 | 0.001 | 0 | -0.009 | 0.03 | 0.089 | 0 | -0.009 | -0.071 |
| FDFT1 (UniProt P37268) | 0.001 | 0.007 | -0.025 | -0.028 | -0.015 | -0.083 | 0.077 | -0.042 | 0.012 | -0.06 | -0.008 | 0.01 | 0.063 | -0.034 | 0.01 | 0 | 0.092 | 0.1 | -0.018 | 0.009 |
| GSK3A (UniProt P49840) | 0.099 | 0.011 | 0.303 (active) | -0.061 | -0.107 | 0.011 | -0.022 | -0.031 | 0.011 | 0.022 | -0.025 | 0.009 | 0.197 | 0.021 | -0.094 | -0.023 | -0.003 | -0.039 | -0.053 | 0.014 |
| GBE1 (UniProt Q04446) | -0.241 | -0.026 | -0.102 | 0.051 | -0.074 | -0.23 | 0.027 | 0.186 | – | 0.04 | – | 0.08 | 0.128 | 0.014 | 0 | 0.162 | 0.065 | 0.005 | 0.038 | 0.109 |
| GLYR1 (UniProt Q49A26) | -0.067 | -0.074 | 0.054 | 0.088 | 0.093 | -0.057 | 0.09 | 0.111 | -0.076 | -0.016 | 0.039 | 0.032 | -0.125 | -0.06 | 0.375 (active) | 0.054 | 0.009 | 0.085 | 0.091 | 0.136 |
| GGA2 (UniProt Q9UJY4) | 0.007 | -0.05 | -0.006 | -0.153 | -0.048 | -0.169 | 0.068 | -0.038 | -0.04 | 0.032 | -0.015 | 0.033 | -0.047 | 0.06 | 0.582 (active) | 0.053 | 0.017 | -0.059 | -0.03 | 0.051 |
| GEMIN2 (UniProt O14893) | -0.046 | 0.055 | -0.061 | 0.049 | -0.307 | – | 0.012 | -0.096 | 0.044 | – | -0.073 | 0.033 | 0 | -0.002 | 0.243 | -0.028 | -0.023 | 0.029 | – | 0.078 |
